According to PubChem BioAssay (NCI):
Compounds without any hit were thinned out: in the full panel of roughly 83,000, 20% have a hit.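 Negative percent growth values reflect cell death: -40 means 40% of the cells present at the start died, and -100 means all died.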 A number with no mark means an inactive call. The source made the active and inactive calls. The calls were made as follows: active = growth percent below 10; inactive = the rest.

Tests used:
Test in all cases: NCI-60 one-dose screen, 48 h (100 = growth as untreated, 0 = no growth, -100 = all killed)
Conditions in all cases: 10 µM
T-47D breast = test system: T-47D breast
BT-549 breast = test system: BT-549 breast
MDA-MB-435 melanoma = test system: MDA-MB-435 melanoma
SW-620 colon = test system: SW-620 colon
MCF7 breast = test system: MCF7 breast
HCT-116 colon = test system: HCT-116 colon
HCC-2998 colon = test system: HCC-2998 colon
KM12 colon = test system: KM12 colon

| Compound | growth (T-47D breast) | growth (BT-549 breast) | growth (MDA-MB-435 melanoma) | growth (SW-620 colon) | growth (MCF7 breast) | growth (HCT-116 colon) | growth (HCC-2998 colon) | growth (KM12 colon) |
| --- | --- | --- | --- | --- | --- | --- | --- | --- |
| CN1CCN(CCCn2c(=O)c3sc4ncccc4c3n3nnc(-c4ccccc4)c23)CC1 | -75.4% (active) | 50.1% | -75.8% (active) | -65.5% (active) | 5.32% (active) | -59.2% (active) | -5.79% (active) | 16.4% |
| Cc1cc(NC(=O)c2ccc(C)c(Nc3nccc(-c4cccnc4)n3)c2)cc(-n2cnc(C)c2)c1 | -4.71% (active) | 41.1% | 12.2% | 50.2% | 24.4% | -64.1% (active) | 70.8% | 35.1% |
| OCCn1cccn1 | 102% | 110% | 102% | 101% | 116% | 110% | 97.1% | 102% |
| CC1=CC2C(C(O)CC3(C)C2CC(C)C32OCOC23COCO3)C2(C)C/C(=C/O)C(=O)C=C12 (configuration not stated) | 24.3% | 51.2% | 7.68% (active) | 5.28% (active) | 5.37% (active) | -70.2% (active) | 35% | 12% |
| CCN1C(=O)CC(SC2CC(=O)N(CC)C2=O)C1=O (configuration not stated) | 102% | 101% | 104% | 108% | 103% | 104% | 97.6% | 104% |
| C=CCN(CC=C)C(=O)[C@H](CC)[C@@H]1CC[C@@H](C)[C@@H]([C@H](C)[C@@H](O)[C@@H](C)C(=O)[C@H](CC)C2O[C@]3(C=C[C@@H](O)[C@]4(CC[C@@](C)([C@H]5CC[C@](O)(CC)[C@H](C)O5)O4)O3)[C@H](C)C[C@@H]2C)O1 (some centres not stated) | 9.12% (active) | 27.3% | 6% (active) | 12.3% | 1.92% (active) | 9.64% (active) | 12.6% | 27.5% |
| CC(=O)[C@H]1CC[C@]2(C)[C@@H]1CC[C@@H]1[C@@]3(C)CC(CCC#N)(CCC#N)C(=O)C(C)(C)[C@@H]3CC[C@]12C | 91.2% | 103% | 92.4% | 88.8% | 90.1% | 96% | 100% | 94.5% |
| CCC(=O)OC1CCC2C3CCC(=O)OC3C(C)(CCC(=O)O)CC12C (configuration not stated) | 37.7% | -8.83% (active) | -15.3% (active) | -11.3% (active) | 30.9% | 5.1% (active) | 5.22% (active) | 25.7% |
| CN1CCN(c2cc3c(cc2F)c(=O)c(C(=O)O)cn3-c2ccc(F)cc2)CC1 | 99.9% | 92.4% | 103% | 98% | 104% | 95.5% | 106% | 99% |
| COc1ccc(/C=C/c2nnc(/C=C/c3ccc(OC)c(OC)c3)o2)cc1OC | 19.5% | 25.5% | 10.4% | 18.1% | 22.8% | 4.83% (active) | 54.9% | 33.7% |
| CNS(=O)(=O)Oc1ccc(-c2sc3cc(OS(=O)(=O)NC)ccc3c2C(=O)c2ccc(OCCN3CCCCC3)cc2)cc1 | 60.8% | 73.7% | 70% | 65.1% | 30.5% | 33.4% | 93.8% | 80.2% |
| NS(=O)(=O)Oc1ccc2c(ccn2C(=O)C23CC4CC(CC(C4)C2)C3)c1 | 112% | 105% | 106% | 103% | 120% | 102% | 101% | 107% |
| CC[C@@H](C(=O)[C@@H](C)[C@@H](O)[C@H](C)[C@@H]1O[C@@H]([C@@H](CC)C(=O)O)CC[C@@H]1C)C1O[C@]2(C=CC(=O)[C@]3(CC[C@@](C)([C@H]4CC[C@](O)(CC)[C@H](C)O4)O3)O2)[C@H](C)C[C@@H]1C (some centres not stated) | 26.1% | 34.2% | 21% | 35.2% | 11.2% | 32.6% | 36.1% | 36% |
| CN(C)c1ccc(/C=N/NC(=O)c2cccc3ccccc23)c(Cl)c1 | 25.4% | 45.3% | -22.1% (active) | 24.2% | 15.1% | 31% | 61.2% | 22.7% |
| CCCCN(CCCC)C(=O)[C@H](CC)[C@@H]1CC[C@@H](C)[C@@H]([C@H](C)[C@@H](O)[C@@H](C)C(=O)[C@H](CC)C2O[C@]3(C=C[C@@H](O)[C@]4(CC[C@@](C)([C@H]5CC[C@](O)(CC)[C@H](C)O5)O4)O3)[C@H](C)C[C@@H]2C)O1 (some centres not stated) | 5.04% (active) | 8.46% (active) | 4.48% (active) | 9.41% (active) | -14.1% (active) | 2.55% (active) | 2.49% (active) | 20.6% |
| COc1cc(-c2nc3ccccc3o2)cc(CN2CCCCC2)c1O | 86.6% | 67.2% | -79.9% (active) | 64.6% | 50.8% | 57.2% | 97.7% | 44.9% |
| O=C(O)c1cc([N+](=O)[O-])ccc1Oc1ccccc1 | 106% | 92.7% | 94.1% | 96.1% | 99.3% | 102% | 105% | 98.2% |
| O=C(CCNC(=O)c1nc(-c2ccccc2)n(-c2ccc(Cl)cc2)n1)NO | 78.7% | 115% | 106% | 106% | 102% | 94% | 93.5% | 93.7% |
| Cc1ccccc1N1C(=O)c2cc(S(N)(=O)=O)c(Cl)cc2NC1C (configuration not stated) | 104% | 96.6% | 112% | 108% | 94.2% | 102% | 107% | 108% |
| CC(C)CCN(CCC(C)C)CC(=O)Nc1ccc(S(=O)(=O)c2ccc(NC(=O)CN(CCC(C)C)CCC(C)C)cc2)cc1 | 52.7% | 42.2% | 65.7% | -1.98% (active) | 15.3% | -54.2% (active) | 95.8% | 54.5% |
| CCCCC(CC)CN=C(N)NC(N)=NCCCCCCN=C(N)NC(N)=NCC(CC)CCCC (configuration not stated) | -54.3% (active) | -85.2% (active) | -94% (active) | -78% (active) | -75.7% (active) | -85.6% (active) | -88.8% (active) | -94.4% (active) |
| O=C1c2ccccc2-c2c1c1cccnc1c(=O)n2C[C@H](O)CO | 59.6% | 61.7% | 87.5% | 49.9% | 25.5% | 38.5% | 79.7% | 62.1% |
| COc1cc2nc(SCC(=O)Nc3cc(OC)c(OC)c(OC)c3)n(Cc3ccccc3)c(=O)c2cc1OC | 73.5% | 14% | 76.2% | 91% | 82.6% | 52.1% | 77.2% | 77.8% |
| COc1cc(OC)c2c(=O)c(O)c(-c3ccccc3)oc2c1 | 92.1% | 85.6% | 86.9% | 77.7% | 70.1% | 63.1% | 83.9% | 78.7% |
| N#CC1=C(N)Oc2cc(N)ccc2C1c1cccnc1 (configuration not stated) | 94.2% | 88.4% | 71.8% | 90.1% | 89.4% | 88.3% | 82.4% | 89.7% |
| CC(=O)N[C@H](C(=O)N[C@@H](CCCNC(=N)N)C(=O)N[C@@H](CCCCN)C(=O)N[C@@H](CCCNC(=N)N)C(=O)N[C@]1(C)CCCCCC/C=C\CCC[C@@](C)(C(=O)N[C@@H](CCCNC(=N)N)C(=O)N[C@@H](CCC(=O)O)C(=O)N[C@@H](CC(C)C)C(=O)N[C@H](C(=O)N[C@@H](CCC(=O)O)C(N)=O)C(C)C)NC(=O)[C@H](CCC(N)=O)NC(=O)[C@H](CC(C)C)NC(=O)[C@H](CC(C)C)NC(=O)[C@H](CCCNC(=N)N)NC(=O)[C@H](CCCNC(=N)N)NC(=O)[C@H](CC(C)C)NC1=O)C(C)C | -35.7% (active) | -46% (active) | 7.66% (active) | 25.9% | -41.7% (active) | 11.6% | 24.8% | -16.9% (active) |
| O=C(NCCCNS(=O)(=O)c1ccc(Cl)cc1)Nc1ccc(-n2cc(-c3ccncc3)c(-c3ccc(Cl)c(O)c3)n2)cc1 | 22.2% | 26.6% | 28.4% | 50.3% | 13.8% | 16.2% | 57.9% | 28.6% |
| Oc1cccc(-c2nc3sccn3c2-c2ccncn2)c1 | 108% | 110% | 46% | 108% | 76.7% | 97.3% | 111% | 107% |
| COC(=O)c1c[nH]c2cc(OC(C)C)c(OC(C)C)cc2c1=O | 103% | 112% | 106% | 105% | 84.8% | 102% | 104% | 106% |
